Potency data for 34 molecules are collected here from PubChem BioAssay (NCATS).

Records with an inconclusive call do not appear. Entries that show only a call come without a potency. Active and inactive are the calls of the source. Calls come from the whole dose curve; as a rule, active = well fitted inhibition curve with a large enough effect; inconclusive = small, poorly fitted or top-dose-only effect; inactive = no such curve, though single readings can be large or run the other way.
Potency is the fitted concentration of half-maximal effect.

The nature of the assay: HTS Assay for Allosteric Antagonists of the Human D2 Dopamine Receptor: Hit Validation in HTRF (AID 624455).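 Note: stable D1 dopamine receptor cell line scored for blocking the D1 response.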 To be noted: Cells stably expressing D1 dopamine receptor, inhibition mode; series mostly up to 46.1 µM. The procedure, abridged:
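Hit validation in cells stably expressing the D1 dopamine receptor, run in HTRF format. Compounds were tested for their ability to inhibit the D1-mediated response.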
A general note: Time-resolved FRET reads energy transfer from a long-lived donor to a nearby acceptor.
Regarding `Fc1cccc(/C=N/N=C/c2cccc(F)c2)c1`, the Potency entry is “inactive”.

For the molecule `O=[N+]([O-])c1ccc2c(c1)S(=O)(=O)C=C2`, the Potency entry was “inactive”.

Consider `C=C[C@H]1CN2CC[C@@H]1C[C@@H]2[C@@H](O)c1ccnc2ccc(OC)cc12`, for which the Potency entry was “inactive”.

Take `CC1(C)CCC=[N+]1[O-]`: the Potency entry is “inactive”.

For `O=C1NC(=O)/C(=C/c2ccc3nccnc3c2)S1`, the Potency result was “inactive”.

For `C[N+]1(C)CCC(OC(=O)C(c2ccccc2)c2ccccc2)CC1`, the Potency entry was “inactive”.

`C=CC(N)CCC(=O)O` (centres undefined): the Potency entry was “inactive”.

Regarding `CC(=O)SCC[N+](C)(C)C`, the Potency entry was “inactive”.

In the case of `COc1ccc2c(c1)CCC1C2CC[C@@]2(C)C1CC[C@@H]2NCCCCCCN1C(=O)CCC1=O` (some centres undefined), the Potency entry is “inactive”.

Regarding `COc1cc(C(O)CO)ccc1OS(=O)(=O)O` (centres undefined), the Potency entry was “inactive”.

With `CN(C)C(N)=NCCC[C@H](N)C(=O)O`, the Potency entry is “inactive”.

Consider `N#C/C(=C\c1ccc(-c2cc(Cl)ccc2Cl)o1)C(=O)Nc1cccc2ncccc12`, for which the Potency entry is “inactive”.

For the molecule `COc1ccccc1N1CCN(CCN(C(=O)c2ccc(I)cc2)c2ccccn2)CC1`, the Potency entry was “inactive”.

Regarding `COc1ccccc1N1CCN(CCCCNS(=O)(=O)c2cccc3c(N(C)C)cccc23)CC1`, the Potency entry was “inactive”.

As to `CN=c1nc(-c2ccccc2)n(-c2ccccc2)s1`, the Potency result was “inactive”.

`CCCCC#Cc1nc(NC)c2ncn([C@@H]3O[C@H](CO)[C@@H](O)[C@H]3O)c2n1`: the Potency entry was “inactive”.

In the case of `CN1CCc2ccccc2Cc2[nH]c3ccccc3c2CC1`, the Potency entry was “inactive”.

For the molecule `COc1cc(SC)ccc1C(=O)N1CCC(Cc2ccccc2)CC1`, the Potency entry is “inactive”.

As to `O=c1[nH]c2cc(C(F)(F)F)ccc2n1-c1cc(C(F)(F)F)ccc1O`, the Potency entry was “inactive”.

Regarding `CC(C)ON([C@@H](C(=O)NO)C(C)C)S(=O)(=O)c1ccc(-c2ccccc2)cc1`, the Potency result is “inactive”.

For `O=c1[nH]c2cc([N+](=O)[O-])c([N+](=O)[O-])cc2[nH]c1=O`, the Potency entry was “inactive”.

`NC(=S)NCCC[C@H](N)C(=O)O`: the Potency entry is “inactive”.

Regarding `CC[C@@H](C)[C@H]1O[C@]2(CC[C@H]1C)C[C@@H]1C[C@@H](CC=C(C)[C@@H](O[C@H]3C[C@H](OC)[C@@H](O[C@H]4C[C@H](OC)[C@@H](O)[C@H](C)O4)[C@H](C)O3)[C@@H](C)C=CC=C3CO[C@@H]4[C@H](O)C(C)=C[C@@H](C(=O)O1)[C@]34O)O2`, the Potency result is “inactive”.

Regarding `OC[C@H]1O[C@@H](n2cnc3c(Nc4ccccc4)ncnc32)[C@H](O)[C@@H]1O`, the Potency result is “inactive”.

Turning to `O=C(O)[C@@H]1C[C@@H](C(=O)O)N1`, the Potency result is “inactive”.

Regarding `NCC1OC(O[C@H]2[C@H](O)[C@@H](OC3C(O)C(N)CC(N)C3OC3OC(CO)C(O)C(O)C3N)O[C@@H]2CO)C(N)C(O)C1O` (some centres undefined), the Potency result was “inactive”.

Take `NO`: the Potency entry was “inactive”.

As to `CCOC(=O)N1CCN(/[N+]([O-])=N/Oc2ccc([N+](=O)[O-])cc2[N+](=O)[O-])CC1`, the Potency entry was “inactive”.

Regarding `COc1cccc(OC)c1OCCNCC1COc2ccccc2O1` (centres undefined), the Potency is 92 nM (active).

`NCCCCC(=O)O`: the Potency entry was “inactive”.

For `NC(N)=NC(=O)c1nc(Cl)c(N2CCCCCC2)nc1N`, the Potency result is “inactive”.

For `CN(C)CCCO[C@@H]1[C@H]2OC(C)(C)O[C@H]2O[C@@H]1[C@H](O)CO`, the Potency entry was “inactive”.

On to `COc1cc(OC)c(/C=C2/C(=O)Nc3ccccc32)c(OC)c1`, for which the Potency entry was “inactive”.

As for `O=C(CCCCCN1CCN(c2ccccc2-c2ccccc2)CC1)NC1CCCc2ccccc21` (centres undefined), the Potency result was “inactive”.
